The text below walks through data of PubChem BioAssay.

The structures appear in SMILES notation. Active and inactive are the calls of the source. Unless noted, no rule for the calls is given here.

Assay [1] can be described thus: resazurin metabolic signal in HepG2 cells – cell-based, resazurin fluorescence, 24 h, PK04 Diversity Set, profiling panel (AID 1172). The following applies: HepG2 viability, higher = more signal.
Assay [2] in a line: budding yeast growth changes without added modifier – OD600, strain BY4716, 24 h, basal condition, primary screen (AID 1173). The note with it: S. cerevisiae BY4716 growth, OD600, 24 h; higher = more signal, called active from +8 up or from −8 down.
Assay [3] can be described thus: viability profiling in MM1S myeloma cells – cell-based, resazurin fluorescence, basal, 24 h, PK04 Diversity Set, profiling panel (AID 1174).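 Also: MM1S multiple myeloma cell line.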 The following applies: higher = more signal, called active from +8 up or from −8 down.
In assay [4] the target is Dihydroorotate dehydrogenase (quinone), mitochondrial (Plasmodium falciparum (isolate 3D7)) (UniProt Q08210). Kind of assay: inhibition of P. falciparum DHODH – biochemical, C-terminal His tag, absorbance 600 nm, primary screen (AID 1175).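 Also: recombinant parasite enzyme with a five histidine tag at its C terminus.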 The note with it: PfDHODH enzyme, DCIP absorbance 600 nm; higher = more signal, called active from +8 up or from −8 down.
Assay [5] can be described thus: inhibition of PAO1 biofilm formation – strain PAO1, LB-PBS medium, absorbance 600 nm, primary screen (AID 1176). The note with it: P. aeruginosa PAO1 growth/biofilm, A600, 12 h; higher = more signal.
The nature of assay [6]: growth modulation of vineyard yeast isolate – strain RM11-1a, OD600, basal, 24 h, primary screen (AID 1177).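 Also: cultures grown under basal conditions with no added stressor.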 The following applies: S. cerevisiae RM11-1a growth, OD600, 24 h; higher = more signal, called active from +8 up or from −8 down.
A short description of assay [7]: growth of efflux-deficient E. coli DRC39 – strain DRC39, OD650, 24 h, E. coli filamentation inducers, primary screen (AID 1178).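 Also: growth measured as culture turbidity by optical density at 650 nm.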 The note with it: E. coli DRC39 acrAB, higher = more signal, called active from +8 up or from −8 down.
A short description of assay [8]: growth of efflux-deficient E. coli DRC39 – strain DRC39, OD650, 48 h, E. coli filamentation inducers, primary screen (AID 1179).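 Also: screen aims at cell division blockers that make cells filament.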 The note with it: E. coli DRC39 delta-acrAB growth, higher = more signal, called active from +8 up or from −8 down.
A short description of assay [9]: viability profiling in RPMI8226 myeloma cells – cell-based, resazurin fluorescence, basal, 24 h, PK04 Diversity Set, profiling panel (AID 1180).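 Also: RPMI8826 multiple myeloma cell line at 5000 cells per well.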 The note with it: higher = more signal.
The target of assay [10] is E3 ubiquitin-protein ligase XIAP (Homo sapiens) (UniProt P98170). In words: small molecules binding XIAP protein – biophysical, small-molecule microarray, fluorescence 635 nm, primary screen (AID 1181).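 Also: score merges 667 nm emission and signal to noise over triplicate slides.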 The note with it: higher = more signal.
The test system of assay [11] is XIP peptide (Xip251-270) binding. In words: XIP fragment 251-270 binding compounds – biochemical, small-molecule microarray, fluorescence 635/667 nm, 0.1 µg/mL protein, primary screen (AID 1182). The note with it: fluorescent protein binding, 635 nm, higher = more signal, called active from +8 up or from −8 down.
In the next assay the test system is XIP peptide (Xip251-270). In words: compounds binding XIP fragment 251-270 – biochemical, small-molecule microarray, fluorescence 635/667 nm, 0.5 µg/mL protein, primary screen (AID 1183). The note with it: fluorescence 635 nm, higher = more signal.
The nature of assay [12]: blood-stage malaria parasite viability loss – strain 3D7, DAPI fluorescence, 100 nL, primary screen (AID 1184).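 Also: parasites grown inside human red blood cells in medium with human serum.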 The note with it: P. falciparum 3D7 growth, 3 d, higher = more signal.
Assay [13] concerns the target Homeobox protein Hox-A13 (Mus musculus) (UniProt Q62424). Kind of assay: disruptors of Hoxa13 oligonucleotide interaction – biochemical, fluorescence polarization, labeled oligonucleotide, primary screen (AID 1185). The note with it: Hoxa13:DNA binding, 15 min, higher = more signal, called active from +8 up or from −8 down.
Assay [14] is described as follows: blockers of DNA damage checkpoint Chk1 activation – imaging, HeLa, hydroxyurea, phospho-Chk1 antibody, percent positive cells, primary screen (AID 1186). The following applies: hydroxyurea-induced phospho-Chk1 immunofluorescence imaging, higher = more signal.
Assay [15] is described as follows: blockers of DNA damage checkpoint Chk1 activation – imaging, HeLa, hydroxyurea, phospho-Chk1 nuclear intensity, primary screen (AID 1187). The note with it: hydroxyurea-induced phospho-Chk1 immunofluorescence imaging, higher = more signal.

Dihydroorotate dehydrogenase (quinone), mitochondrial (Plasmodium falciparum (isolate 3D7)), sequence (Q08210 whole entry, looked up): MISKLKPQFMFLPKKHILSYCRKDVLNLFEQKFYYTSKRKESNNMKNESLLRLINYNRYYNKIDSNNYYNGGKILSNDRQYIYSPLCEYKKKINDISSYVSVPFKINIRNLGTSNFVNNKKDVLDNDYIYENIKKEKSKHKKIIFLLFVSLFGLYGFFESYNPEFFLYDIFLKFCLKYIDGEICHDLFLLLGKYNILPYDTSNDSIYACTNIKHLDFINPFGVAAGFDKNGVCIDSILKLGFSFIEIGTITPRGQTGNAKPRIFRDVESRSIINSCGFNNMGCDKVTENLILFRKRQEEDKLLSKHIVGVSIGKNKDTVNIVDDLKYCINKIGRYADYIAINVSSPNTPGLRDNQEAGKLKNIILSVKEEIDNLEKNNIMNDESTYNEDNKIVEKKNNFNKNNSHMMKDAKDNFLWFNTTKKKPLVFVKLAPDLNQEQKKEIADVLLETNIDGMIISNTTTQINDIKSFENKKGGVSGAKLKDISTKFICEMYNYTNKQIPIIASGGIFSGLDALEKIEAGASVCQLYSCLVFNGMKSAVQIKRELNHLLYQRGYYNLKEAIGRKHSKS
Homeobox protein Hox-A13 (Mus musculus), sequence (Q62424 whole entry, looked up): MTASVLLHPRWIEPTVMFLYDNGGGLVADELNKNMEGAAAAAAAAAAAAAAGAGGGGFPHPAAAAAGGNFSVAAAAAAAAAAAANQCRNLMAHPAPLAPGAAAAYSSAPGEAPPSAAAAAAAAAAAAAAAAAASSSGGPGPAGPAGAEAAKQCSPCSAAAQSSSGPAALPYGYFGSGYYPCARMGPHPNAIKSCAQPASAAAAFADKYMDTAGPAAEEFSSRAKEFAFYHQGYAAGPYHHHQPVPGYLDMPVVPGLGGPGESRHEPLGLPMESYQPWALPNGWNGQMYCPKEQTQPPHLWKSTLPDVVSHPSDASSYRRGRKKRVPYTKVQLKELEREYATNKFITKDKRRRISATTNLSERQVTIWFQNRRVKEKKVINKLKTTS
E3 ubiquitin-protein ligase XIAP (Homo sapiens), sequence (P98170 whole entry, looked up, the tested form may be a part): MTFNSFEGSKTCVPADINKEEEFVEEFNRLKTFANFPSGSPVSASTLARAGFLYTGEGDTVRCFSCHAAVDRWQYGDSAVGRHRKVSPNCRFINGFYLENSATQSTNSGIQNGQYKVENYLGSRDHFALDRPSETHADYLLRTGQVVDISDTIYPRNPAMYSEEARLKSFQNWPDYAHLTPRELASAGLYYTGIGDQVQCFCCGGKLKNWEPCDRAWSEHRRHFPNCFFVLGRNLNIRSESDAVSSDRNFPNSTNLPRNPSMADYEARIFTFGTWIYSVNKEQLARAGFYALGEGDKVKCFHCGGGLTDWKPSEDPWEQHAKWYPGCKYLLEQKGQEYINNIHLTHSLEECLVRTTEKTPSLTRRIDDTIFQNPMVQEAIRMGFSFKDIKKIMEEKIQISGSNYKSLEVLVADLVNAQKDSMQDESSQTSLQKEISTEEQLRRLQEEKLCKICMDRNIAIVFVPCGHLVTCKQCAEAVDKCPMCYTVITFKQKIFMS

For the compound `O=C1C[C@@](C(=O)NC2CC2)(c2ccc([N+](=O)[O-])cc2)[C@@H](c2ccc(CO)cc2)N1C1CCCCC1`, the z-score in assay [1] was 0.363; in [2], -1.44 (inactive); in [3] it was 1.23 (inactive); in assay [5], 1.46 (inactive); in [6], -2.37 (inactive); in [7] it was 0.0991 (inactive). Besides, the z-score in assay [8] was -0.0005 (inactive); in assay [9], 1.48; in [12], -1.39; in assay [13] it was -3.19 (inactive); in assay [14], -0.544 (inactive); in [15], -0.979 (inactive). Also, the composite z-score in assay [4] is -6.96 (inactive); in [10], -0.0574; in [11], 1.19 (inactive); in the assay with XIP peptide (Xip251-270) it was 0.662.
As for `CN(C)CCCCNC(=O)[C@H]1C[C@H]2C(=O)NCC(=O)N2[C@H]1c1ccc(O)cc1`, the z-score in assay [1] is 1.1; in [2], -0.0401 (inactive); in assay [3], 0.917 (inactive); in [5], -0.599 (inactive); in assay [6] it was 1.56 (inactive); in assay [7], 0.0662 (inactive). Further, the z-score in assay [8] was -0.363 (inactive); in assay [9] it was 0.511; in assay [12], 0.185; in assay [13] it was -4.67 (inactive); in assay [14], -0.15 (inactive); in assay [15] it was -0.186 (inactive). Moreover, the composite z-score is 0.373 (inactive) in assay [4], 0.147 in assay [10], 0.372 (inactive) in assay [11] and 0.815 in the assay on XIP peptide (Xip251-270).
With `CC(C)(C)N1CC=CC23O[C@@H]4C=CCCOC(=O)C4[C@H]2C(=O)N(CCCCCCO)[C@@H]3C1=O` (stereo not given in full), the z-score in assay [1] was 0.0735; in assay [2] it was -0.437 (inactive); in [3] it was -0.176 (inactive); in assay [5] it was -0.456 (inactive); in assay [6] it was 0.735 (inactive); in [7], -0.0435 (inactive). Besides, the z-score in [8] is 0.43 (inactive); in assay [9] it was 0.382; in assay [12] it was -0.143; in assay [13], -3.77 (inactive); in [14] it was -0.327 (inactive); in assay [15], 0.222 (inactive). The composite z-score in assay [4] was 0.713 (inactive); in assay [10] it was 0.189; in assay [11] it was 1.14 (inactive); in the assay with XIP peptide (Xip251-270), 0.202.
For `CCOC(=O)C1=CC[C@@H](c2ccc(OC)cc2)N(S(=O)(=O)c2ccc(C)cc2)[C@H]1c1ccc(C)cc1`, the z-score is 0.164 in assay [1]; 1.31 (inactive) in [2]; -0.616 (inactive) in assay [3]; -0.0601 (inactive) in assay [5]; -0.187 (inactive) in assay [6]; -0.346 (inactive) in [7]. Further, the z-score in assay [8] is -0.148 (inactive); in [9] it was -0.652; in assay [12], 0.869; in assay [13] it was -0.57 (inactive); in assay [14], -0.0113 (inactive); in [15], -0.5 (inactive). In addition, the composite z-score in [4] is -0.329 (inactive); in [10], 0.126; in assay [11], 0.3 (inactive); with XIP peptide (Xip251-270) it was 0.44.
On to `CN1C(=O)C2C(C1=O)C1C=C(c3ccc(CO)cc3)C2C(C2CC2)N1C` (stereo not given), for which the z-score in assay [1] is -0.849; in assay [2], 0.385 (inactive); in assay [3], -0.485 (inactive); in assay [5], -0.305 (inactive); in [6], 0.358 (inactive); in assay [7], -0.453 (inactive). In addition, the z-score in [8] was -0.335 (inactive); in assay [9], -0.772; in [12] it was -1.97; in assay [13], -5.37 (inactive); in assay [14], -0.287 (inactive); in [15], -0.232 (inactive). The composite z-score in [4] was 0.918 (inactive); in assay [10], -0.0611; in [11] it was 0.017 (inactive); with XIP peptide (Xip251-270), 0.816.
As for `CC1CC/C=C\[C@H]2OC34C=CCN(c5ccc6ccccc6c5)C(=O)[C@H]3N(C(C)CO)C(=O)[C@@H]4C2C(=O)O1` (stereo not given in full), the z-score is -0.0727 in assay [1]; -0.36 (inactive) in assay [2]; -0.304 (inactive) in assay [3]; -0.236 (inactive) in assay [5]; 0.853 (inactive) in assay [6]; 0.0825 (inactive) in assay [7]. The z-score in assay [8] was 0.509 (inactive); in assay [9], 0.762; in assay [12], -0.338; in assay [13], -4.97 (inactive); in assay [14], 0.0352 (inactive); in assay [15] it was -0.228 (inactive). For the same compound, the composite z-score in [4] was 0.631 (inactive); in assay [10] it was -0.208; in assay [11], -0.0371 (inactive); with XIP peptide (Xip251-270) it was -0.691.
As for `[N-]=[N+]=NCc1ccccc1[C@@H]1OC(c2ccc(OCCCO)cc2)=N[C@]1(Cc1ccccc1N=[N+]=[N-])C(=O)O`, the z-score is 0.495 in [1]; -3.6 (inactive) in assay [2]; 0.589 (inactive) in [3]; 1.42 (inactive) in assay [5]; 0.783 (inactive) in assay [6]; 2.32 (inactive) in [7]. For the same compound, the z-score in assay [8] is 0.499 (inactive); in assay [9] it was -0.0845; in assay [12], -1.9; in assay [13] it was -3.59 (inactive); in assay [14], 0.277 (inactive); in [15] it was 0.585 (inactive). The composite z-score in assay [4] is 0.454 (inactive); in assay [10] it was 0.104; in assay [11] it was 1.21 (inactive); in the assay on XIP peptide (Xip251-270), 0.722.
With `COCCCNC(=O)[C@@H]1c2ccccc2C(=O)N(Cc2ccc(OC(F)(F)F)cc2)[C@H]1c1ccc(CO)cc1`, the z-score in assay [1] is 0.201; in assay [2] it was 0 (inactive); in assay [3], -0.148 (inactive); in [5], 0.801 (inactive); in [6], -1.06 (inactive); in [7], 0.454 (inactive). Moreover, the z-score in [8] was -0.34 (inactive); in assay [9], 0.116; in assay [12], 0.0414; in assay [13] it was -3.51 (inactive); in assay [14] it was -0.163 (inactive); in [15], -0.368 (inactive). In addition, the composite z-score was 0.228 (inactive) in assay [4], -0.219 in [10], 0.16 (inactive) in assay [11] and 0.314 in the assay on XIP peptide (Xip251-270).
As for `COc1ccc(NN2C(C(O)c3ccc(I)cc3)C=CC3C(=O)N(C4CCCCC4)C(=O)C32)cc1` (stereo not given), the z-score in assay [1] is 1.59; in assay [2] it was 0.0997 (inactive); in assay [3], 0.28 (inactive); in assay [5] it was 0.726 (inactive); in assay [6], 0.475 (inactive); in [7], -0.558 (inactive). Also, the z-score in assay [8] was 0.725 (inactive); in [9], -0.313; in assay [12] it was -0.684; in [13] it was -3.31 (inactive); in [14] it was 0.0831 (inactive); in assay [15], -0.481 (inactive). Also, the composite z-score in [4] was 0.526 (inactive); in [10] it was 0.144; in assay [11], 1.63 (inactive); in the assay on XIP peptide (Xip251-270) it was 0.618.
Consider `O=C1N(Cc2ccccc2)c2ccccc2C[C@@]12COC(c1ccc(OCCCO)cc1)=N2`, for which the z-score was 0.792 in assay [1]; -0.248 (inactive) in assay [2]; -1.61 (inactive) in assay [3]; 1.39 (inactive) in assay [5]; 0.903 (inactive) in assay [6]; 1.17 (inactive) in assay [7]. Besides, the z-score in assay [8] is -0.187 (inactive); in [9], 0.712; in assay [12], -2.23; in assay [13] it was -5.21 (inactive); in assay [14] it was 0.0438 (inactive); in assay [15], 0.311 (inactive). In addition, the composite z-score in assay [4] is 0.0144 (inactive); in assay [10], 0.0578; in assay [11] it was 1.45 (inactive); in the assay with XIP peptide (Xip251-270), 0.308.
